# The full list was thinned out, with the strongest signals kept by preference.
# B1: rAAL-H59Q (Agrocybe aegerita), Q6WY08 (protein)
# chain: MQGVNIYNISAGTSVDLAAPVTTGDIVTFFSSALNLNAGAGNPNNTTLNLFAENGAYLLQIAFRLQENVIIFNSRQPDGPWLVEQRVSDVANQFAGIDGKAMVTVFDHGDKYQVVINEKTVIQYTKQISGLTLSLSYNATEETSIFSTVVEAVTYTGLALEHHHHHH
# Experiments:
# Assay in all cases: glycan array binding signal (z-score within array); higher = stronger binding
# Details in all cases: glycan notation: IUPAC condensed, linker removed; mutation: H59Q
# [1] = target: Fuc(a1-2)Gal(b1-3)[Fuc(a1-4)]GlcNAc(b1-2)Man(a1-3)[Fuc(a1-2)Gal(b1-3)[Fuc(a1-4)]GlcNAc(b1-2)Man(a1-3)]Man(b1-4)GlcNAc(b1-4)GlcNAc
# Procedure, shortened: (§1)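 The binding signal is a Z-score computed within each array. Data were drawn from 3228 arrays in the Consortium for Functional Glycomics database, restricted to those with a known protein sequence. Scores were averaged over arrays of the same protein sequence at different concentrations or buffers, and over linkers, and negative values can be taken as non-binding.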
# [2] = target: Fuc(a1-2)Gal(b1-4)GlcNAc(b1-3)Gal(b1-4)GlcNAc(b1-3)Gal(b1-4)GlcNAc
# Procedure, shortened: as §1
# [3] = target: Fuc(a1-2)Gal(b1-4)GlcNAc6S
# Procedure, shortened: as §1
# [4] = target: Fuc(a1-2)Gal(b1-4)[Fuc(a1-3)]GlcNAc
# Procedure, shortened: as §1
# [5] = target: Fuc(a1-2)Gal(b1-4)[Fuc(a1-3)]GlcNAc(b1-2)Man(a1-3)[Fuc(a1-2)Gal(b1-4)[Fuc(a1-3)]GlcNAc(b1-2)Man(a1-6)]Man(b1-4)GlcNAc(b1-4)[Fuc(a1-6)]GlcNAc
# Procedure, shortened: as §1
# [6] = target: Fuc(a1-2)[Gal(a1-3)]Gal(b1-4)[Fuc(a1-3)]Glc
# Procedure, shortened: as §1
# [7] = target: Fuc(a1-2)[GalNAc(a1-3)]Gal(b1-3)GlcNAc(b1-2)Man(a1-3)[Fuc(a1-2)[GalNAc(a1-3)]Gal(b1-3)GlcNAc(b1-2)Man(a1-6)]Man(b1-4)GlcNAc(b1-4)[Fuc(a1-6)]GlcNAc
# Procedure, shortened: as §1
# [8] = target: Fuc(a1-2)[GalNAc(a1-3)]Gal(b1-3)GlcNAc(b1-3)GalNAc
# Procedure, shortened: as §1
# [9] = target: Fuc(a1-2)[GalNAc(a1-3)]Gal(b1-4)GlcNAc(b1-6)GalNAc
# Procedure, shortened: as §1
# [10] = target: Fuc(a1-3)[Gal(b1-4)]GlcNAc(b1-6)GalNAc
# Procedure, shortened: as §1
# Gal(a1-3)Gal(b1-4)Glc = target: Gal(a1-3)Gal(b1-4)Glc
# Procedure, shortened: as §1
# [11] = target: Gal(b1-3)GlcNAc(a1-3)Gal(b1-4)GlcNAc
# Procedure, shortened: as §1
# [12] = target: Gal(b1-3)GlcNAc(b1-3)Gal(b1-4)GlcNAc
# Procedure, shortened: as §1
# [13] = target: Gal(b1-3)GlcNAc(b1-3)Gal(b1-4)GlcNAc(b1-2)[Gal(b1-3)GlcNAc(b1-3)Gal(b1-4)GlcNAc(b1-6)]Man(a1-6)[Gal(b1-3)GlcNAc(b1-3)Gal(b1-4)GlcNAc(b1-2)Man(a1-3)]Man(b1-4)GlcNAc(b1-4)[Fuc(a1-6)]GlcNAc
# Procedure, shortened: as §1
# [14] = target: Gal(b1-3)[Fuc(a1-4)]GlcNAc
# Procedure, shortened: as §1
# [15] = target: Gal(b1-4)GlcNAc(b1-2)Man(a1-3)[GlcNAc(b1-4)][Gal(b1-4)GlcNAc(b1-2)Man(a1-6)]Man(b1-4)GlcNAc(b1-4)GlcNAc
# Procedure, shortened: as §1
# [16] = target: Gal(b1-4)GlcNAc(b1-2)Man(a1-3)[Man(a1-6)]Man(b1-4)GlcNAc(b1-4)GlcNAc
# Procedure, shortened: as §1
# [17] = target: Gal(b1-4)GlcNAc(b1-2)Man(a1-6)[Man(a1-3)]Man(b1-4)GlcNAc(b1-4)GlcNAc
# Procedure, shortened: as §1
# [18] = target: Gal(b1-4)GlcNAc(b1-3)Gal(b1-4)GlcNAc(b1-2)Man(a1-3)[Gal(b1-4)GlcNAc(b1-3)Gal(b1-4)GlcNAc(b1-2)Man(a1-6)]Man(b1-4)GlcNAc(b1-4)[Fuc(a1-6)]GlcNAc
# Procedure, shortened: as §1
# [19] = target: Gal(b1-4)GlcNAc(b1-3)[GlcNAc(b1-6)]Gal(b1-4)GlcNAc
# Procedure, shortened: as §1
# Gal3S(b1-3)GalNAc = target: Gal3S(b1-3)GalNAc
# Procedure, shortened: as §1
# Gal3S(b1-3)GlcNAc = target: Gal3S(b1-3)GlcNAc
# Procedure, shortened: as §1
# Gal3S(b1-4)Glc = target: Gal3S(b1-4)Glc
# Procedure, shortened: as §1
# Gal3S(b1-4)Glc6S = target: Gal3S(b1-4)Glc6S
# Procedure, shortened: as §1
# Gal3S(b1-4)GlcNAc = target: Gal3S(b1-4)GlcNAc
# Procedure, shortened: as §1
# [20] = target: Gal3S(b1-4)[Fuc(a1-3)]GlcNAc6S
# Procedure, shortened: as §1
# Gal3S4S(b1-4)GlcNAc = target: Gal3S4S(b1-4)GlcNAc
# Procedure, shortened: as §1
# Gal3S6S(b1-4)GlcNAc6S = target: Gal3S6S(b1-4)GlcNAc6S
# Procedure, shortened: as §1
# Gal6S(b1-3)GlcNAc6S = target: Gal6S(b1-3)GlcNAc6S
# Procedure, shortened: as §1
# Gal6S(b1-4)GlcNAc = target: Gal6S(b1-4)GlcNAc
# Procedure, shortened: as §1
binder,measurement,setting,value
B1,glycan array binding signal (z-score),[1],-0.014
same,glycan array binding signal (z-score),[2],-0.113
same,glycan array binding signal (z-score),[3],-0.085
same,glycan array binding signal (z-score),[4],-0.09
same,glycan array binding signal (z-score),[5],0.171
same,glycan array binding signal (z-score),[6],-0.097
same,glycan array binding signal (z-score),[7],-0.106
same,glycan array binding signal (z-score),[8],-0.035
same,glycan array binding signal (z-score),[9],-0.124
same,glycan array binding signal (z-score),[10],-0.126
same,glycan array binding signal (z-score),Gal(a1-3)Gal(b1-4)Glc,-0.07
same,glycan array binding signal (z-score),[11],-0.119
same,glycan array binding signal (z-score),[12],-0.093
same,glycan array binding signal (z-score),[13],0.115
same,glycan array binding signal (z-score),[14],-0.116
same,glycan array binding signal (z-score),[15],-0.06
same,glycan array binding signal (z-score),[16],-0.059
same,glycan array binding signal (z-score),[17],0.003
same,glycan array binding signal (z-score),[18],-0.015
same,glycan array binding signal (z-score),[19],-0.115
same,glycan array binding signal (z-score),Gal3S(b1-3)GalNAc,7.76
same,glycan array binding signal (z-score),Gal3S(b1-3)GlcNAc,0.192
same,glycan array binding signal (z-score),Gal3S(b1-4)Glc,0.7
same,glycan array binding signal (z-score),Gal3S(b1-4)Glc6S,0.468
same,glycan array binding signal (z-score),Gal3S(b1-4)GlcNAc,0.615
same,glycan array binding signal (z-score),[20],0.694
same,glycan array binding signal (z-score),Gal3S4S(b1-4)GlcNAc,-0.119
same,glycan array binding signal (z-score),Gal3S6S(b1-4)GlcNAc6S,0.071
same,glycan array binding signal (z-score),Gal6S(b1-3)GlcNAc6S,-0.113
same,glycan array binding signal (z-score),Gal6S(b1-4)GlcNAc,-0.086
